Measured values taken from PubChem BioAssay (Tox21).
Unmarked numbers belong to inactive results. Calls of active or inactive are those of the source. The call rests on the fitted dose curve; in most records, active means well fitted inhibition curve with a large enough effect in the repeat runs (not every such curve was filed as active); inconclusive means weak or mixed curves; inactive means flat fitted curve, though single readings scatter.

Biological target: Thyrotropin-releasing hormone receptor (Homo sapiens) (UniProt P34981)
Assay: qHTS assay to identify small molecule antagonists of the thyrotropin-releasing hormone receptor (TRHR) signaling pathway (AID 1346877)
Settings: TRHR-HEK293, TRH-induced calcium fluorescence, antagonist mode; series mostly up to 51.3 µM
Text: National Center for Advancing Translational Sciences [NCATS]
NIH Chemical Genomics Center [NCGC]
U.S. Environmental Protection Agency [EPA]
National Institutes of Environmental Health Sciences [NIEHS]
National Toxicology Program [NTP]
U.S. Food and Drug Administration [FDA]
Thyrotropin-releasing hormone (TRH) receptor (TRHR) is a G-protein-coupled receptor which binds the tripeptide thyrotropin releasing hormone. TRHR is found in the brain and, when bound by TRH, acts (through phospholipase C) to increase intracellular inositol trisphosphate. It plays a crucial role in the anterior pituitary where it controls the synthesis and secretion of thyroid stimulating hormone and prolactin. The TRHR-Hek293 assay is a cell-based assay, and it has the potential to screen G protein-coupled receptors. A compound/drug can either activate (agonist) or suppress (antagonist) GPCRs that can be monitored by levels of intracellular calcium. In this assay, the Tox21 10K compound library was screened to identify potential TRHR antagonists.
Tox21 Assay Protocol Summary:
The TRHR-Hek293 cells were dispensed at 1500cells/4uL/well in 1536-well black-clear bottom plates using a Multidrop dispenser. After the assay plates were incubated at a 37 C/5% CO2 incubator for 18 hours, 4 uL of Dye-Loading Solution was added to each well. The plates were incubated at 37 C for 2 hours. For agonist mode, 23 nL of compounds dissolved in DMSO, positive controls or DMSO only was transferred to the assay plate by a pin tool. The fluorescence intensity in the plates was measured using FDSS 7000EX kinetic plate reader for 3 min at 1 sec intervals. For antagonist mode, 23 nL of compounds dissolved in DMSO, positive controls or DMSO only was transferred to the assay plate by a pin tool. After 5 min incubation at room temperature, 1 uL of TRH was added on the top of the cell/compound mixtures to achieve a final agonist concentration of 1 nM. The fluorescence intensity in the plates was measured using FDSS 7000EX kinetic plate reader for 3 min at 1 sec intervals. Each test compound was measured at 15 concentrations and in triplicates.
On the % scale 0 is the no-effect control and ±100 the full control effect.

Sequence of Thyrotropin-releasing hormone receptor (Homo sapiens) (P34981 whole entry, looked up): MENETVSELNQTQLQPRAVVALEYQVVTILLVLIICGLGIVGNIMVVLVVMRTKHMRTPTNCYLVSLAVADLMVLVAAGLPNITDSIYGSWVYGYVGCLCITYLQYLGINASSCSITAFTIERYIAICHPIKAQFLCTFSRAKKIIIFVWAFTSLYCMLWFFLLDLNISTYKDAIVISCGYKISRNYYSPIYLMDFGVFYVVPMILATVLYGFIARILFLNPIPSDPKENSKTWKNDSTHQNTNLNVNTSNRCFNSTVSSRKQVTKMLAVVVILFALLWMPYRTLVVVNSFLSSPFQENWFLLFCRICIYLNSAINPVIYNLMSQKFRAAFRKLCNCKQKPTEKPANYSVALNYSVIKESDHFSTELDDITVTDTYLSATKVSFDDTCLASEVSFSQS

| Structure (SMILES) | outcome | activity, negative = inhibition |
| --- | --- | --- |
| CN(C)CC/C=C1\c2ccccc2COc2ccccc21 | inactive |  |
| CC[C@@H]1C[C@H](N(Cc2cc(C(F)(F)F)cc(C(F)(F)F)c2)C(C)=O)c2cc(C(F)(F)F)ccc2N1C(=O)OC(C)C | inactive |  |
| Cc1ccc(C(C)c2ccc(C)c(C)c2)cc1C | inactive |  |
| COc1ccc(C(C)=O)cc1 | inactive |  |
| CC[C@H](C)[C@@H](C(=O)O)n1sc2ccccc2c1=O | inactive |  |
| Cc1ccc(C)o1 | inactive |  |
| CCN(CC)CCc1nc(-c2ccccc2)no1 | inactive |  |
| Cn1c(N)nc2nc[nH]c2c1=O | inactive |  |
| CCOc1cc(OCC)c(C(=O)CCC(=O)O)cc1OCC | inactive |  |
| N[C@H]1C(O)O[C@H](CO)[C@H](O)[C@@H]1O (stereo not given in full) | inactive |  |
| O=C1c2cccc(O)c2C(=O)c2c(O)cc(CO)cc21 | inactive |  |
| C1CCC2OC2C1 (stereo not given) | inactive |  |
| CC[C@H](C)[C@H](N)C(=O)O | inactive |  |
| CCCCC(CC)(CO)CO | inactive |  |
| CCN(CCO)CCCC(C)Nc1ccnc2cc(Cl)ccc12 (stereo not given) |  | 0.0536% [at 4.65 µM] |
| O=c1c2ccccc2nnn1CCl | inactive |  |
| CC(C)(Oc1ccc(Cl)cc1)C(=O)OCCCOC(=O)C(C)(C)Oc1ccc(Cl)cc1 | inactive |  |
| CNS(=O)(=O)Cc1ccc2[nH]cc(CCN(C)C)c2c1 | inactive |  |
| CCCCC(CC)COCCCN (stereo not given) | inactive |  |
| CC(C)(C)c1cc(CO)cc(C(C)(C)C)c1O | inactive |  |

| Structure (SMILES) | outcome | activity, negative = inhibition |
| --- | --- | --- |
| CCCC[C@H]1CN(CC2CCOCC2)C(=O)OC12CCN(C1(C)CCN(C(=O)c3c(C)ncnc3C)CC1)CC2 | inactive |  |
| COc1ccc(OC)c(OC)c1 | inactive |  |
| CN(C)CCCNCCCN | inactive |  |
| CCOC(=O)CC(C)C | inactive |  |
| CCOc1ccc2[nH]cc(C(=O)NCc3ccccc3)c(=O)c2n1 | inactive |  |
| CC(C(=O)O)c1ccc(C(=O)c2ccccc2)s1 (stereo not given) | inactive |  |
| C[C@H](CCC(=O)O)[C@H]1CC[C@H]2[C@@H]3[C@H](O)C[C@@H]4C[C@H](O)CC[C@]4(C)[C@H]3CC[C@]12C | inactive |  |
| CC(C)CCCC(C)CCO (stereo not given) | inactive |  |
| O=C(O)[C@@H]1[C@H]2C[C@H]3c4[nH]c5ccccc5c4CCN3C[C@@H]2CC[C@@H]1O | inactive |  |
| C=CC(=O)OCCOC(=O)CCC(=O)O | inactive |  |
| Nc1nc(CC(=O)O)cs1 | inactive |  |
| CC(=O)/C=C/C1C(C)=CCCC1(C)C (stereo not given) | inactive |  |
| CC(=O)N(CC(=O)N(C)C)c1ccccc1 | inactive |  |
| O=C(NS(=O)(=O)/C=C/c1cccs1)c1ccc(F)cc1Br | inactive |  |
| O=C=NC1CCC(CC2CCC(N=C=O)CC2)CC1 (stereo not given) | inactive |  |
| O=C(O)C(c1ccc(Cl)cc1)c1ccc(Cl)cc1 | inactive |  |
| N#CCCNCCC#N | inactive |  |
| O=C(Nc1ccccc1)OCC(CN1CCCCC1)OC(=O)Nc1ccccc1 (stereo not given) | inactive |  |
| O=[N+]([O-])c1cc[n+]([O-])cc1 | inactive |  |
| CCCCCCCCCCCCC(=O)O | inactive |  |
